Where “and” joins values, the source holds several entries; their conditions need not be identical. Identical values can stand only once. Records with an inconclusive call do not appear. Calls of active or inactive are those of the source. Unless noted, calls come from the whole dose curve; as a rule, active = well fitted curve in the direction sought with a large enough effect; inconclusive = small, poorly fitted or top-dose-only effect, or another doubt; inactive = no such curve, though single readings can be large; an effect the other way counts as inactive or inconclusive.
What was measured:
[1] = qHTS to identify inhibitors of the type 1 interferon - major histocompatibility complex class I in skeletal muscle: primary screen against the NCATS Mechanism Interrogation Plate v5.0 (MIPE) Libary (AID 1347411);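 note: plate controls were vehicle for no effect and reference inhibitor for full effect; nearly all actives have a fitted effect of over 65% in size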
Summary of the method: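 Cells were genome-edited human myoblasts carrying a HiBit tag on endogenous HLA-B. They were treated with IFN-beta (4.0 ng/ml) and titrated compounds (top 46 uM) for 24 hrs before lytic HiBiT detection.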

[2] = target: Glutathione peroxidase 1 (Homo sapiens) (UniProt P07203); assay: Primary qHTS Assay for Inhibitors of Recombinant Selenoprotein Glutathione Peroxidase 1 (GPX1) (AID 1845191); note: nearly all actives have a fitted effect of over 65% in size; note: potency is the fitted concentration of half-maximal effect
Summary of the method: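 GR-coupled assay: compounds preincubated 30 min at room temperature with GPX1, then reaction started with CHP; final 10 nM GPX1, 1 mM GSH, 0.5 mM CHP, 0.5 mM NADPH, 100 nM GR, 0.01% BSA, pH 7.5 Tris buffer. NADPH fluorescence (340/450 nm) read at 0 and 15 min.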

[3] = qHTS drug screen for cell cycle checkpoint inhibitors in PARPi-resistant BRCA-mutant ovarian cancer cell lines. (AID 1963452; calls by dose curve; note: potency is the fitted concentration of half-maximal effect); settings: PEO1/OlaR viability, CellTiter-Glo luminescence, 96 h; for Z-AUC: stronger effect = lower value
Summary of the method: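 PEO1, PEO4 and PEO1/OlaR ovarian cancer cells, 600 per well, exposed 96 h at 37C to a dilution series. Viability read by CellTiter-Glo luminescence, normalized to DMSO and empty wells; activity summarized as Z-AUC.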

[4] = Primary qHTS for inhibitors of nuclear receptor binding SET domain protein 2 (NSD2) in an isogenic RCH-ACV NSD2 p.E1099K mutant (9B) (AID 1645876); note: nearly all actives have a fitted effect of over 70% in size; note: potency is the fitted concentration of half-maximal effect
[5] = Primary qHTS for inhibitors of nuclear receptor binding SET domain protein 2 (NSD2) in an RCH-ACV wild type WT cells (2C) (AID 1645877); note: nearly all actives have a fitted effect of over 70% in size; note: potency is the fitted concentration of half-maximal effect
[6] = target: Phospholipid hydroperoxide glutathione peroxidase GPX4 (Homo sapiens) (UniProt P36969); assay: Primary qHTS Assay for Inhibitors of Recombinant Selenoprotein Glutathione Peroxidase 4 (GPX4) (AID 1845192); settings: outcome: dose series up to 50 µM unless noted; note: nearly all actives have a fitted effect of over 65% in size; note: potency is the fitted concentration of half-maximal effect; for activity change, negative = inhibition: % is set by controls: 0 for no effect and ±100 for the full control effect
Summary of the method: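 GR-coupled assay: recombinant GPX4 preincubated 30 min with compound at room temperature; final 200 nM GPX4, 1 mM GSH, 0.5 mM cumene hydroperoxide, 0.5 mM NADPH, 100 nM GR, 0.01% BSA, pH 7.5 Tris. NADPH fluorescence (340/450 nm) read at 0 and 15 min.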

[7] = qHTS assay to identify inhibitors of the type 1 interferon - major histocompatibility complex class I in skeletal muscle: Counter screen cell viability and HiBit confirmation (AID 1347412); settings: iHSKM muscle cells + IFN-b, HiBiT or CellTiter-Glo, 24 h; for activity change, negative = inhibition: at 45.9 µM (top of the series); note: potency is the fitted concentration of half-maximal effect; for activity change, negative = inhibition: % is set by controls: 0 for no effect and ±100 for the full control effect; for all read-outs here: nearly all actives have a fitted effect of over 60% in size
Summary of the method: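 After 24 h with human IFN-beta (4 ng/ml) and compound titrations (top 46 uM final, 1:3, 12 points), HLA-B HiBit myoblasts were lysed for either Nano-Glo HiBiT luminescence or CellTiter Glo viability on paired plates.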

[8] = measured here: PEO1 parental Z-AUC

Glutathione peroxidase 1 (Homo sapiens), sequence (P07203 whole entry, looked up): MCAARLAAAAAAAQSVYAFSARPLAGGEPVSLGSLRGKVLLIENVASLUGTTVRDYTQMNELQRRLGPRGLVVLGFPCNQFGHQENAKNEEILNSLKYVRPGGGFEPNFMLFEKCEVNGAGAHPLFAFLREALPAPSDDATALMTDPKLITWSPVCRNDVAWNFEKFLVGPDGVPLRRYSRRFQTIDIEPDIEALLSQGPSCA
Phospholipid hydroperoxide glutathione peroxidase GPX4 (Homo sapiens), sequence (P36969 whole entry, looked up): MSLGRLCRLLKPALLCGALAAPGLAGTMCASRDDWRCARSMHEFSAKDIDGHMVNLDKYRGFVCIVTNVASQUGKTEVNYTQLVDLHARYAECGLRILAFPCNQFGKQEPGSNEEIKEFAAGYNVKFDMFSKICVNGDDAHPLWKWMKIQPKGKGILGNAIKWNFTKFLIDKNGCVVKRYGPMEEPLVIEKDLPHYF

Compound | Potency [1] | Potency [2] | Z-AUC [3] | Z-AUC [3, 8] | Z-AUC ([3]; measured here: PEO4 Z-AUC) | Potency [4] | Potency [5] | Potency [6] | activity change, negative = inhibition ([7]; HiBiT) | activity change, negative = inhibition ([7]; Viability) | Potency ([7]; HiBiT) | Potency [3]
C[C@@H](O)[C@@H]1NC(=O)[C@H](CCCCN)NC(=O)[C@@H](Cc2c[nH]c3ccccc23)NC(=O)[C@H](Cc2ccccc2)NC(=O)[C@@H](NC(=O)[C@H](N)Cc2ccccc2)CSSC[C@@H](C(=O)N[C@H](CO)[C@@H](C)O)NC1=O | inactive | inactive | 0.896 (inactive) | 0.495 | 0.728 |  |  |  |  |  |  | 
CN(C)CCOc1ccc(-c2nc(-c3ccc4c(c3)CC/C4=N\O)c(-c3ccncc3)[nH]2)cc1 |  | inactive |  |  |  | 16.6 µM (active) | 10.5 µM (active) | inactive | 24.4% (inactive) | -15.1% (inactive) |  | 
Cc1cc(O)c(-c2ccc([C@@H](C)CN)cc2)c2c1[nH]c(=O)c1sccc12 |  |  | -2.55 (inactive) | -2.78 | -2.98 | inactive | inactive | inactive |  | -14.1% (inactive) | 39.4 nM (active) | 
N#C/C(=C1/Nc2ccccc2S1)c1ccnc(OCc2ccc(CN3CCOCC3)cc2)n1 | inactive | inactive | 0.822 (inactive) | 0.219 | -0.057 |  |  |  |  |  |  | 
CC#CC(=O)N1CC[C@@H](n2c(=O)n(-c3ccc(Oc4ccccc4)cc3)c3c(N)ncnc32)C1 |  | inactive |  |  |  | 6.61 µM (active) | 16.6 µM (active) | inactive | -23.5% (inactive) | -0.0272% (inactive) |  | 
CCS(=O)(=O)Nc1ccc(Oc2ccc(F)cc2F)c(-c2cn(C)c(=O)c3[nH]ccc23)c1 |  | inactive |  | -1.41 | -1.58 | 0.0132 µM (active) | 0.0074 µM (active) | inactive |  | -28.2% (inactive) | 55.7 nM (active) | 0.0389 µM (active)
NS(=O)(=O)Oc1ccc2c3c(c(=O)oc2c1)CCCCC3 | inactive | 4.09 µM (active) | 0.451 (inactive) | 0.12 | -0.024 |  |  | 18 µM (active) |  |  |  | 
CC(C)Oc1ccc(-c2nn([C@@H](C)c3oc4ccc(F)cc4c(=O)c3-c3cccc(F)c3)c3ncnc(N)c23)cc1F | inactive | inactive | 0.0255 (inactive) | -0.265 | -0.0554 |  |  | inactive |  |  |  | 
CCc1c(-c2ccccc2C)nc2c(C#N)c[nH]n2c1=O |  | inactive | 1.17 (inactive) and -0.599 (inactive) | 1.23 and -0.433 | 1.49 and -0.54 | inactive | inactive | inactive |  | 16.2% (inactive) and -8.52% (inactive) | 1.4 µM (active) and 787 nM (active) | 
C[C@@H]1Cc2c([nH]c3ccccc23)[C@@H](c2c(F)cc(/C=C/C(=O)O)cc2F)N1CC(C)(C)F | inactive | inactive | -0.309 (inactive) | -0.682 | -0.807 |  |  |  |  |  |  | 

From PubChem BioAssay (NCATS)
